The record followed here is the supplement of paper PMC9446081.

± gives the standard deviation of the averaged measurements.

The test relates to RNA polymerase. In words: relative enzymatic activity vs untreated control (fraction); higher = less inhibition. The note with it: 100 µM; incubation time: 2 h at 37 C. How it is done: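 In vitro enzymatic inhibition assays (ProFoldin kits) for 12 purified essential E. coli enzymes or complexes, each treated with 218 active antibacterial compounds at 100 µM for 2 h at 37°C. Read-outs were fluorescence or absorbance (phosphate detection, dye binding), converted to activity via standard curves and expressed relative to untreated DMSO controls.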
On to `Cc1c(N)nc([C@H](CC(N)=O)NC[C@@H](N)C(N)=O)nc1C(=O)N[C@H](C(=O)N[C@@H](C)[C@H](O)[C@@H](C)C(=O)N[C@@H](C(=O)NCCc1nc(-c2nc(C(=O)NCCC[S+](C)C)cs2)cs1)[C@@H](C)O)[C@@H](O[C@H]1O[C@H](CO)[C@H](O)[C@@H](O)[C@H]1O[C@H]1O[C@H](CO)[C@@H](O)[C@H](OC(N)=O)[C@@H]1O)c1cnc[nH]1`, for which the relative enzymatic activity was 0.875 ± 0.077.
Regarding `CN(C)[C@@H]1C(=O)[C@@H](C(N)=O)C(=O)[C@@]2(O)C(=O)[C@H]3C(=O)c4c(O)ccc(Cl)c4[C@@](C)(O)[C@H]3C[C@@H]12`, the relative enzymatic activity was determined as 0.739 ± 0.086.
As for `O=S(=O)(O)O.Oc1cccc2cccnc12`, the figure is 0.862 ± 0.094.
The value for `CC(=O)Oc1ccc(Cl)c2cccnc12` was 0.7397 ± 0.0065.
The value for `CN(C)[C@@H]1C(=O)C(C(N)=O)=C(O)[C@@]2(O)C(O)=C3C(=O)c4c(O)cccc4[C@](C)(O)[C@H]3C[C@@H]12` was 0.809 ± 0.1.
`Cc1c(N)nc([C@H](CC(N)=O)NC[C@@H](N)C(N)=O)nc1C(=O)N[C@H](C(=O)N[C@@H](C)[C@H](O)[C@@H](C)C(=O)N[C@@H](C(=O)NCCc1nc(-c2nc(C(=O)NCCC[S+](C)C)cs2)cs1)[C@@H](C)O)[C@@H](O[C@H]1O[C@H](CO)[C@H](O)[C@@H](O)[C@H]1O[C@H]1O[C@H](CO)[C@@H](O)[C@H](OC(N)=O)[C@@H]1O)c1c[nH]cn1` yielded a relative enzymatic activity of 0.866 ± 0.032.
`Oc1cc(Cl)ccc1Oc1ccc(Cl)cc1Cl` gave a relative enzymatic activity of 0.935 ± 0.17.
The value for `O=[N+]([O-])C(Br)(CO)CO` was 0.348 ± 0.045.
The value for `CCCCCCCCCCCCCCCC[n+]1ccccc1` was 0.617 ± 0.64.
